Residue numbers refer to the chain shown, from its start. In all, about 24,000 sequences were measured (“enrichment r”: median about 0.99, highest 2% from about 3.7 on). This excerpt belongs to a sample that is enriched for the highest values.
T1: UNK ZnF1-3 (human, UniProt Q9C0B0 31-174)
T1 sequence: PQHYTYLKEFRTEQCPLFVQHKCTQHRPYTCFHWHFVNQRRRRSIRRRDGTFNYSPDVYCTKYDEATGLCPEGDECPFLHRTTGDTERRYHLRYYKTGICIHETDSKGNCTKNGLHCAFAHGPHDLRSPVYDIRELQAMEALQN

B1: chr3:102833055:102833056:+_ENSMUSG00000068823_ENSMUST00000029446|mus_mus|motif|central (ssRNA)
RNA: GGGAGUUCUACAGUCCGACGAUCUCAGUAGUAUUUGCUGACUCUUCUUUUUUCAGCACAAGUUCCAAAGGAUGAAAGUUGCGGGUAUUUAAAAAAAGAAAAAAAAAAGAAAAAGAAAAAAAGAAAAAAAAAAGGAGAGCGAGACAACAGAGGAUUGAGCAUCA
B2: 142051865_142054343_4063_CDS_ENSG00000114127_ENST00000264951|human|control|control (ssRNA)
RNA: GGGAGUUCUACAGUCCGACGAUCUGACUGUACUUCAUUUUCUUUGGAGAUAUUCAAAGAUGCUAAAAAGUUCUCAAUUCCAGAGUUAGGCUGCUUAUUGGACAUUUUUUGGGACCAACACUCAGCUUUAGGACUCUUACACUCCAACAGAGGAUUGAGCAUCA
B3: chr11:44378942:44378943:+_ENSMUSG00000019189_ENSMUST00000019333|mus_mus|motif|central (ssRNA)
RNA: GGGAGUUCUACAGUCCGACGAUCUUUAAAUUUAUUAAGACAUUCAGCUAUGUCUGUCAGUCUACAUCCAAAUUUGCGGCGGAAAACAAAGGAAAACCACACCCCACAGUAGGAAUACCAAGUCUGAAAUACACUUUUUUUUGACAACAGAGGAUUGAGCAUCA
B4: chr3:102833055:102833056:+_ENSMUSG00000068823_ENSMUST00000029446|mus_mus|FALSE|FALSE (ssRNA)
RNA: B1 RNA with G82U, G83A
B5: chr19:42259214:42259215:+_ENSMUSG00000018820_ENSMUST00000165783|mus_mus|FALSE|FALSE (ssRNA)
RNA: GGGAGUUCUACAGUCCGACGAUCGCUAUAGUGACUGCUGCAGACUCAGAGACACUAGGAAAGUUGCAAGUGUAUAUUUUCUAUCUAAAUUUCUAACUAAAAUUUGCCCUGUUUUAUUCACUGGCCCAAAGGAUUCUUUUUUAACAACAGAGGAUUGAGCAUCA
B6: chr8:93522421:93522422:+_ENSMUSG00000056608_ENSMUST00000048665|mus_hu|FALSE|FALSE (ssRNA)
RNA: GGGAGUUCUACAGUCCGACGAUCAGACUGGAUCAUUGCUUGAAGAUGAAAAUCAGAAGCAGCUGGAUUGUAAGUAUCUCUAAAUUCUCCAAGUAUUUUCUCCUCAGCACCUUUUAUAAGAUAUGGAUGAUUACAACAUUUCCUCAACAGAGGAUUGAGCAUCA

target: T1, UNK ZnF1-3; assay: nsRBNS (natural sequence RNA bind-n-seq); RBNS binding buffer (assumed for nsRBNS): 25 mM Tris pH 7.5, 150 mM KCl, 3 mM MgCl2, 0.01% Triton X-100, 500 ug/ml BSA, 20 U/ml SUPERase-In, 4 C; UNK is unkempt and MSI1 is Musashi-1; names of the RNAs are library labels; protein concentration not given here; high values mean tight binding

Binder | binding signal
B1 | 8.15 enrichment R
B2 | 0.644 enrichment R
B3 | 1.46 enrichment R
B4 | 5.11 enrichment R
B5 | 1.32 enrichment R
B6 | 1.27 enrichment R

From paper PMC12136788
